Pf growth 96h = P. falciparum growth inhibition at 96 hours | P. falciparum luciferase reporter growth, 96 h | Potency, µM (top dose mostly 28.7 µM), for inactives: top-dose activity change, negative = inhibition, most hits filed as inhibitors | hit rate 6.9% among 320,000; note: potency is the fitted concentration of half-maximal effect; % is set by controls: 0 for no effect and ±100 for the full control effect
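Erythrocytes infected with luciferase-expressing P. falciparum were dispensed at 2% hematocrit and 0.05% parasitemia (final), then incubated with compounds 96 hours at 37 C in 5% CO2. Luminescence after detection reagent addition reported growth.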
HCV inhibitor = inhibitors of hepatitis C virus infection. Huh7.5.1 HCVcc-Cre infection, luciferase reporter, 44 h. Potency, µM (top dose mostly 41.8 µM), inactives show at the highest dose activity change, negative = inhibition, actives largely listed as inhibitors. hit rate 3.4% among 340,000. AID 651820; note: potency is the fitted concentration of half-maximal effect; % is set by controls: 0 for no effect and ±100 for the full control effect
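A cell-based infection assay in which seeded cells (1,000 per well) receive test compound after 4 h, are inoculated with HCVcc-Cre at approximately 0.5 moi, and are incubated 44 h before luminescence detection.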
AMA1 RON2 block = inhibitors of Plasmodium falciparum AMA1-RON2 interaction; AlphaScreen AMA1-biotinylated RON2 peptide binding; Potency, µM (series often up to 58.2 µM), without a hit: at the highest dose activity change, negative = inhibition, usual class: inhibitors; hit rate 0.2% among 360,000;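 note: potency is the fitted concentration of half-maximal effect; 0% = vehicle wells and -100% = peptide control; nearly all actives have a fitted effect of over 45% in size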
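AMA1 (3D7) with his tag at 25 nM final met compounds first, then biotinylated RON2 peptide at 25 nM; detection used donor plus acceptor beads, 10 µg/mL apiece, read by AlphaScreen after 30 min at room temperature.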
Pf growth 48h = inhibits P. falciparum growth in the first generation, 48 h; P. falciparum luciferase growth in erythrocytes, 48 h; Potency, µM (highest dose often 28.7 µM), for the others: at the top dose activity change, negative = inhibition, hits mostly inhibitors; hit rate 5.9% among 310,000; AID 504832; note: potency is the fitted concentration of half-maximal effect; % is set by controls: 0 for no effect and ±100 for the full control effect
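Read-out is firefly luciferase luminescence from an integrated reporter in P. falciparum, so falling signal marks reduced parasite growth. Infected erythrocytes were at 2% hematocrit and 0.1% parasitemia (final) in Albumax-supplemented RPMI 1640.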
Shiga toxin inh = blocks Shiga toxin action in Vero cells. hit rate 9.2% among 290,000. Vero cells, Shiga toxin protein synthesis inhibition reporter. inhibition, % at 38.7 µM; in the data active = inhibition mostly above about 28%, no sharp cut-off; inactive = mostly below about 43%; note: 0% is about no effect
CHX counter = counter-screen hit for Shiga toxin inhibitors, cycloheximide; cell reporter, cycloheximide protein synthesis inhibition counterscreen; hit rate 12% among 300,000; max response, %; in the data active = max response mostly above about 13%, no sharp cut-off; inactive = mostly below about 14%; note: read at 38.3 µM for the half of the compounds with a filed dose; 0% is about no effect
* = called active by the depositor; ? = inconclusive; · = not tested or not shown; + = active, no number; [ ] = dose if it differs, or a comment. A selection: hits, their analogues and other compounds. The true share with any hit is near 21%. Unless noted, calls come from the whole dose curve; as a rule, active = well fitted curve in the direction sought with a large enough effect; inconclusive = small, poorly fitted or top-dose-only effect, or another doubt; inactive = no such curve, though single readings can be large; an effect the other way counts as inactive or inconclusive.

SMILES	Pf growth 96h	HCV inhibitor	AMA1 RON2 block	Pf growth 48h	Shiga toxin inh	CHX counter
Cc1cccc(N/N=C(\C=N\N)C(=O)c2ccc(Br)cc2)c1	-26%	·	·	12µM*	21	-3
COc1ccc(OCCOc2ccc(N(C)S(=O)(=O)c3ccccc3)cc2)cc1	-20%	11µM*	3%	?	·	·
Cc1cc(CNC[C@H]2O[C@@H](n3ccc(=O)[nH]c3=O)[C@H](O)[C@@H]2O)no1	·	·	8%	·	·	·
C[C@H]1CN(CCc2ccccc2)C(=O)[C@@H]1CC(=O)Nc1ccc(Br)cc1	·	·	-2%	·	·	·
C[C@H](CO)N1C[C@H](C)[C@@H](CN(C)Cc2ccccc2)Oc2c(NS(=O)(=O)c3cn(C)cn3)cccc2C1=O	·	?	12%	·	·	·
CCCC(=O)c1ccc2c(c1)OCCO2	·	13%	20%	31%	28	10
CC1CCN(c2cc(N3CCOCC3)c(F)cc2[N+](=O)[O-])CC1	184%	5%	-17%	?	49	-1
Cc1ccc(S(=O)(=O)Nc2ccc(-c3cn4ccc(C)cc4n3)cc2)cc1	-19%	?	5%	1.7µM*	19	8
COc1ccc(C(O)c2cnc(C)n2Cc2ccccc2)cc1 (stereo unspecified)	·	·	0%	·	·	·
Cc1ccc(NC(=O)CC2Nc3ccccc3NC2=O)cc1Cl (stereo unspecified)	125%	?	9%	?	108*	28*
Cc1ccc(S(=O)(=O)N2CCOCC2)cc1NC(=O)COC(=O)COc1ccccc1[N+](=O)[O-]	·	0%	5%	·	·	·
CCC(=O)Nc1cccc2cccnc12	18%	6%	-5%	7%	27	5
O=C(Nc1ccccc1-c1nc2ccccc2s1)c1cccnc1	21%	?	3%	23%	15	5
O=C(COC(=O)CCC(=O)c1cccs1)NC1CCCCC1	?	6%	-8%	4%	·	·
Cc1oc(-c2nc3ccccc3n2C)cc1C(=O)c1ccccc1	-14%	-4%	9%	73%	+	27*
O=C(C1COc2ccccc2O1)N1CCN(c2ccccc2)CC1 (stereo unspecified)	·	3%	-20%	?	12	2
CCCOc1ccc(CNC(=O)Cn2ncc3ccccc32)cc1	57%	-1%	-10%	83%	59*	34*
CC(C)(C)c1ccc(C(=O)Nc2ncn[nH]2)cc1	36%	16%	89%	42%	75*	33*
Cc1ccccc1NC(=S)Nc1cccc2cnccc12	9.3µM*	-11%	8%	5.2µM*	54*	24*
C/C(=N\NC(=S)Nc1ccccc1C)c1cc2ccccc2o1	7.4µM*	?	-3%	?	26*	17*
Cc1cccc(N(C)S(=O)(=O)c2csc(C(N)=O)c2)c1	0.66µM*	7%	5%	-11%	-12	3
Cc1c(C(=O)N2CCC(N3CCSCC3)CC2)oc2c(F)cccc12	?	1%	-4%	-5%	33	23*
COC(=O)[C@]1(CC(C)C)N[C@H](c2ccc(-c3ccc(C(C)=O)cc3)cc2)[C@@H]2C(=O)N(C)C(=O)[C@@H]21	·	9%	-7%	·	·	·
Nc1ncnc2c1ncn2[C@@H]1O[C@H](CCC(=O)NCc2ccccc2)[C@@H](O)[C@H]1O	·	·	9%	·	·	·
COc1ccc(CCNC(=O)Cc2cccc(C(F)(F)F)c2)cc1OC	?	-20%	7%	?	-8	4
SMILES	Pf growth 96h	HCV inhibitor	AMA1 RON2 block	Pf growth 48h	Shiga toxin inh	CHX counter
C[C@@H]1CCCCO[C@H](CN(C)S(=O)(=O)c2ccccc2)[C@@H](C)CN([C@H](C)CO)C(=O)c2cc(NC(=O)Cc3ccccc3)ccc2O1	·	·	-7%	·	·	·
CC(=O)Nc1ccc(S(=O)(=O)NC2=C(N3CCN(Cc4ccccc4)CC3)C(=O)c3ccccc3C2=O)cc1	1.2µM*	?	?	·	19	10
CC(=O)Nn1c(COc2ccccc2C)nc2ccccc2c1=O	18%	-15%	6%	20%	-8	-4
COc1ccc(NS(=O)(=O)c2cc(NC(=O)C3=NN(c4ccccc4)C(=O)CC3)ccc2C)cc1	·	-16%	-10%[11.6 µM]	·	·	·
O=[N+]([O-])c1ccc2c(c1)nc(CO)n2Cc1ccccc1	?	-6%	-1%	?	-2	-1
CC(SC1=NCCN1S(=O)(=O)c1ccccc1)c1ccccc1 (stereo unspecified)	13µM*	?	4%	-23%	-5	1
CC(C)NC(=O)N(C)C[C@H]1Oc2cc(C#Cc3ccc(F)cc3)ccc2S(=O)(=O)N([C@H](C)CO)C[C@H]1C	·	·	-2%	·	·	·
Cc1cccc(C)c1NC(=S)NC(=O)c1ccccc1F	-16%	-6%	48%	?	-12	-3
O=C(NC1CCCCC1)c1c(O)nc2sccn2c1=O	10µM*	22%	23%	10µM*	·	·
CCOC(=O)Cn1c(=O)n(CC(=O)OCC)c2ccccc21	·	16%	-2%	12%	12	-2
CCOc1ccc2nc(SCCNS(=O)(=O)c3ccccc3)sc2c1	42%	?	-19%	-16%	-5	1
CCSC1=N/C(=C\c2ccc(C(=O)O)cc2)C(=O)S1	13µM*	19%	1%	·	-18	-3
C=CCNC(=O)c1cc(-c2ccncc2)nc2c(C)cc(C)cc12	?	?	0%	?	-5	-1
OCCOCCNc1ncnc2c1cnn2-c1ccccc1	63%	34%	-12%	1.3µM*	-12	-2
O=C(CN1CCCCC1)N/N=C/c1ccc(Cl)cc1Cl	-25%	-21%	-1%	25%	-3	-1
Cc1cc(S(=O)(=O)Nc2ccc(C(=O)NCC3(N4CCCCC4)CCCCC3)cc2)ccc1F	13µM*	-20%	6%	?	·	·
CCOC(=O)C1(CCOc2ccccc2)CCN(Cc2ccc(OC)c(O)c2)CC1	-24%	?	-2%	?	-14	5
Cc1ccc(O)c(N=Nc2ccc(S(=O)(=O)N3CCCC3)cc2)c1	?	7%	-5%	?	42*	27*
CCCCN1C(=O)C(CC(=O)NCCc2ccccn2)CC(C(=O)N(CC)CC)=C1C (stereo unspecified)	·	·	0%	·	·	·
COC(=O)c1nc(Cl)c(Cl)c(N)c1Cl	25%	17%	-3%	10µM*	-7	3
O=C(NCC(=O)N(c1ccccc1)C(C(=O)NC1CCCCC1)c1cccnc1)c1cccs1 (stereo unspecified)	-5%	5%	-7%	-19%	23	1
O=C(NC(C(=O)N/N=C/c1ccccn1)c1n[nH]c(=O)c2ccccc12)c1ccccc1 (stereo unspecified)	?	7%	98%	1%	23	-2
O=C(c1ccoc1)N1CCN(c2cc(-c3cccnc3)nc3cc(-c4cccc(Cl)c4)nn23)CC1	·	·	3%	·	·	·

Screens (PubChem BioAssay)
